In PubChem BioAssay:
A number with no mark means an inactive call. For part of these data: Entries with a potency or affinity are not part of this list. The source made the active and inactive calls. Unless noted, how the calls were made is not given here.

Key:
[1] = antimalarial activity against Dd2 strain (AID 2302;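 active means growth inhibition above 50% at the single 2 µM test dose, taken to imply half-maximal potency below 2 µM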;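 further: 0% = DMSO untreated growth and 100% = chloroquine plus artemisinin killed control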); details: P. falciparum Dd2 in RBCs, LDH growth readout, 72 h; at 2 µM; hits give high values
[2] = human hepatoma cell viability loss – ATP luminescence, cytotoxicity control for P. falciparum antimalarial project, primary screen (AID 2303;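 active means inhibition above 50%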;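 further: 0% = DMSO wells and 100% = digitonin-killed cells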); details: HepG2 viability, 24-48 h, at 10 µM, hits give high values
[3] = biological target: L-lactate dehydrogenase (Plasmodium falciparum (isolate CDC / Honduras)) (UniProt Q27743); test: PfLDH activity inhibition – cell lysate, 3D7 strain, counter-screen for P. falciparum growth inhibition project (AID 2304);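 further: 0% = vehicle and 100% = reference inhibitor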; details: P. falciparum 3D7 crude extract, LDH APAD/NBT absorbance; at 2 µM; hits give high values
[4] = inhibition of 3D7 malaria parasite growth – strain 3D7 (AID 2306);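 further: 0% = DMSO wells and 100% = chloroquine plus artemisinin control wells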; details: P. falciparum 3D7 erythrocytic growth, LDH absorbance, 72 h; at 2 µM; hits give high values
[5] = biological target: Calcium-dependent protein kinase 1 (Plasmodium falciparum (isolate 3D7)) (UniProt P62344); test: PfCDPK1 kinase inhibitors, biochemical, TCAMS library (AID 1159585; cut-off not given, nearly all actives have IC50 up to about 0.98 µM;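 further: inhibitors leave more ATP so luminescence rises with inhibition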); details: recombinant PfCDPK1, Kinase-Glo ATP depletion luminescence
[6] = biological target: Plasmodium falciparum protein kinase 6 (PK6, PF3D7_1337100) (UniProt Q8IDW1); test: PfPK6 kinase inhibitors, biochemical, TCAMS library (AID 1159586); details: recombinant PfPK6, Kinase-Glo ATP depletion luminescence
[7] = biological target: Protein kinase 7 (PK7), Plasmodium falciparum 3D7 (PF3D7_0213400) (UniProt Q7YTF7); test: inhibition of Plasmodium PK7 catalytic activity – biochemical, TCAMS antimalarial set, Kinase-Glo luminescence (AID 1159587); details: recombinant PfPK7, Kinase-Glo ATP depletion luminescence
[8] = biological target: Calcium-dependent protein kinase 4 (Plasmodium falciparum (isolate 3D7)) (UniProt Q8IBS5); test: PfCDPK4 kinase inhibitors, biochemical, TCAMS library (AID 1159588; cut-off not given, nearly all actives have IC50 up to about 0.91 µM); details: recombinant PfCDPK4, Kinase-Glo ATP depletion luminescence
Sequence of Calcium-dependent protein kinase 4 (Plasmodium falciparum (isolate 3D7)) (Q8IBS5 whole entry, looked up): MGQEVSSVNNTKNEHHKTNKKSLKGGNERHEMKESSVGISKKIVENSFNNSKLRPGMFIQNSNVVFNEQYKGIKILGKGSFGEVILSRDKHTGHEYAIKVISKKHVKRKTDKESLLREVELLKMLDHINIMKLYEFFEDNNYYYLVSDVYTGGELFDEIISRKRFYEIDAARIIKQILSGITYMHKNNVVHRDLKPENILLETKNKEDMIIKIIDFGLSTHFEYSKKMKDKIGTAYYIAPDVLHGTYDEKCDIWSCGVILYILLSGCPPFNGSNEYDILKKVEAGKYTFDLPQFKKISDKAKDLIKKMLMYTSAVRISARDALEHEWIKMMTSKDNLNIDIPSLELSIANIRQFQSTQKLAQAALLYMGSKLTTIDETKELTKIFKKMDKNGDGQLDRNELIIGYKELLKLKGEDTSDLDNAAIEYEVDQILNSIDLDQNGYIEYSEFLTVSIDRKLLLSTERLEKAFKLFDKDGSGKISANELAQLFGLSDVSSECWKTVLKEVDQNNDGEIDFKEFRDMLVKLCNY

Sequence of Calcium-dependent protein kinase 1 (Plasmodium falciparum (isolate 3D7)) (P62344 whole entry, looked up): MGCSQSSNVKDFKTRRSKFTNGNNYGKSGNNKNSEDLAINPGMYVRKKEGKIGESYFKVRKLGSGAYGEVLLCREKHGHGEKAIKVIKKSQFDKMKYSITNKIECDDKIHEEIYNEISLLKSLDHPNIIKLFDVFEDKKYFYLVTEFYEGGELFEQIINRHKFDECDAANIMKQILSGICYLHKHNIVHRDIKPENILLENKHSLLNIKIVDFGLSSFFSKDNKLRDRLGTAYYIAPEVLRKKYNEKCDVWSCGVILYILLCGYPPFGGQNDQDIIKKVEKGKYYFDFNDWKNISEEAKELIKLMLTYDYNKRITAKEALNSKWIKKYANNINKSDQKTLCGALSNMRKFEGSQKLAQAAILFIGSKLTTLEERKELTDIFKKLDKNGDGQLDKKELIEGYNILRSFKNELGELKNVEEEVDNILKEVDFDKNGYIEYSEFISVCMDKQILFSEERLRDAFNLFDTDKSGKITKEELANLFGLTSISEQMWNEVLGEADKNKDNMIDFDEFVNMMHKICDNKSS
Sequence of Plasmodium falciparum protein kinase 6 (PK6, PF3D7_1337100) (Q8IDW1 1-305): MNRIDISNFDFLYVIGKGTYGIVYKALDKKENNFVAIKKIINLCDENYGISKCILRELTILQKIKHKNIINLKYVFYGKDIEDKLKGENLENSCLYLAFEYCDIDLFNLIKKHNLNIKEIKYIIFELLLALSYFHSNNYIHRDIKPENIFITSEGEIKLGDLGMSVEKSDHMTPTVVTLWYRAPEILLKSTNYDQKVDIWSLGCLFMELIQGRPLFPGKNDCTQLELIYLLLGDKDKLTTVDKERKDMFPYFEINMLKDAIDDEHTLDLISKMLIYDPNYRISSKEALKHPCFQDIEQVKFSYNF
Sequence of Protein kinase 7 (PK7), Plasmodium falciparum 3D7 (PF3D7_0213400) (Q7YTF7 1-343): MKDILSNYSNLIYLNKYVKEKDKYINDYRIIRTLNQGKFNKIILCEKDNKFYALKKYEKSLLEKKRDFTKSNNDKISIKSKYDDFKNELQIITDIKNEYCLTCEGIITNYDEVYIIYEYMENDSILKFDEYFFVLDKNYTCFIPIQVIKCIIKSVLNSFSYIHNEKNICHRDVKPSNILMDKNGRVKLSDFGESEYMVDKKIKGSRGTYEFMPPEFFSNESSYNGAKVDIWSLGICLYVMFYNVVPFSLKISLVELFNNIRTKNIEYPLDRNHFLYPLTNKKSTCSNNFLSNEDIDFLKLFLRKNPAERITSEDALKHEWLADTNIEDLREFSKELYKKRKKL
Sequence of L-lactate dehydrogenase (Plasmodium falciparum (isolate CDC / Honduras)) (Q27743 whole entry, looked up): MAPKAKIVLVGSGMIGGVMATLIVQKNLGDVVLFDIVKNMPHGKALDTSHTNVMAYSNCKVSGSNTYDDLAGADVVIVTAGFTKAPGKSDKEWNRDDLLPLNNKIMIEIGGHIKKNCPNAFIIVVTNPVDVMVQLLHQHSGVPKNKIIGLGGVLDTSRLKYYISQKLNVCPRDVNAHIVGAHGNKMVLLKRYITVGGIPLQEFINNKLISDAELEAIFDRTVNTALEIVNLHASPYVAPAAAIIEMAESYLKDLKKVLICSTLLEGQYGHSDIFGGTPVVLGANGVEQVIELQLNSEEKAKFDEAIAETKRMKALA

Structure (SMILES) | growth inhibition [1] | inhibition [2] | inhibition [3] [%] | growth inhibition [4] | outcome [5] | outcome [6] | outcome [7] | outcome [8]
Cc1nnc2c(N(C(=O)NCCc3ccccc3)C(=O)NCCc3ccccc3)cc3cc(Cl)ccc3n12 | 34% | 0% | -5 | 91% (active) | inactive | inactive | inactive | inactive
CCn1cc(-c2cc(C(=O)Nc3ccc(OC)cc3C)c3ccccc3n2)c(C)n1 | 100% (active) | -5% | 2 | 97% (active) | inactive | inactive | inactive | inactive
Cc1cc(NC(=O)Nc2ccc3nccc(N4CCN(C)CC4)c3c2)ccc1Br | 100% (active) | 31% | -2 | 101% (active) | inactive | inactive | inactive | inactive
COc1ccc(NC(=O)/C=C/c2ccccc2Cl)cc1OCCN1CCC(N(C)C)CC1 | 19% | 18% | -2 | 89% (active) | inactive | inactive | inactive | inactive
CC[C@H](C)CNC(=O)c1cccc(-c2ccc(CN3CCC(N4CCCC4)CC3)cc2)n1 | 82% (active) | 41% | -2 | 101% (active) | inactive | inactive | inactive | inactive
CN1CCCN(Cc2ccc(-c3ccc(NC(=O)c4cccc(Cl)c4)cc3)cc2)CC1 | 64% (active) | 55% (active) | 2 | 95% (active) | inactive | inactive | inactive | inactive
COc1ccc(-c2cccc(NC(=O)c3cccc(C#N)c3)c2)cc1CNC(C)C | 51% (active) | 22% | 0 | 101% (active) | inactive | inactive | inactive | inactive
O=S(=O)(NCCN1CCCC1)c1ccc(-c2ccc(CNC3Cc4ccccc4C3)cc2)s1 | 97% (active) | 47% | -2 | 100% (active) | inactive | inactive | inactive | inactive
CN1CCN(C(C(=O)NCc2cc(Cl)cc(Cl)c2)c2ccccc2-c2ccsc2)CC1 (stereo not drawn) | 80% (active) | 11% | 2 | 95% (active) | inactive | inactive | inactive | inactive
CC(C)Nc1nc(NC2CCCCC2)nc(N2CCCCCCC2)n1 | 96% (active) | 13% | 2 | 86% (active) | inactive | inactive | inactive | inactive
CC(C)CCN(Cc1cncn1Cc1cccc(C(F)(F)F)c1)C(=O)c1ccccc1C#N | 96% (active) | -4% | -2 | 99% (active) | inactive | inactive | inactive | inactive
COc1ccc(CCNC(=O)c2cc(C)ccc2O)cc1-c1ccc(C(C)(C)C)cc1 | 94% (active) | 1% | -6 | 97% (active) | inactive | inactive | inactive | inactive
O=C(/C=C/c1ccc(C(F)(F)F)cc1)NCCCCCN1CCCN(C(=O)Nc2ccc(Cl)c(Cl)c2)CC1 | 17% | 89% (active) | 0 | 100% (active) | inactive | inactive | inactive | inactive
COc1ccc(OC)c(Cc2cnc3nc(N)[nH]c(=O)c3c2C)c1 | 4% | 62% (active) | 3 | 98% (active) | inactive | inactive | inactive | inactive
CCNc1cc(C(=O)N[C@@H](Cc2ccoc2)[C@H](O)CNC(C)CCCC(C)C)cc(N2CCCCS2(=O)=O)c1 (stereo partly drawn) | 68% (active) | -2% | 0 | 99% (active) | inactive | inactive | inactive | inactive
Cc1noc(C)c1-c1ccc2c(Nc3ccccc3C(C)(C)C)c(C(=O)NCc3ccccc3)cnc2c1 | 89% (active) | 20% | -1 | 99% (active) | inactive | inactive | inactive | inactive
CC=CCON1C(N)=NC(N)=NC1(C)C | 1% | 57% (active) | 5 | 94% (active) | inactive | inactive | inactive | inactive
Nc1nc(N)c2c(Cc3ccc(Br)cc3)cccc2n1 | 20% | 28% | 0 | 99% (active) | inactive | inactive | inactive | inactive
Cc1c(Cn2ncc(N3CCC(N)CC3)c(Cl)c2=O)cccc1NC(=O)Nc1ccc(-c2ccccc2)cc1 | 43% | 19% | -1 | 97% (active) | inactive | inactive | inactive | inactive
CCn1c(-c2nonc2N)nc2c(-c3cccc(NC(=O)Nc4cccc(OC)c4)c3)ncc(OCCCN)c21 | 69% (active) | 1% | 4 | 92% (active) | inactive | inactive | inactive | inactive
CC(CN1CCN(CC(c2ccc(F)cc2)N2CCN(C)CC2)CC1)C(=O)c1ccc(O)cc1 (stereo not drawn) | 10% | -2% | -5 | 97% (active) | inactive | inactive | inactive | inactive
